Results: the OligoGym collection

target: UTS2D; experiment: pooled miR-30 sensor sort-seq; sequence = guide strand; conditions: shRNA
Further: reference of the scale not given here.

Row | Sequence | sensor-assay potency score (higher = more potent)
1 | TTAGGAGTCCAAAGCAAACAGT | -1.23
2 | TAGGAGTCCAAAGCAAACAGTG | -0.558
3 | ATTTTTATTCAGTAGAGCCAGC | -1.2
4 | ATTTGTATATTTTTTATCTGGA | -0.591
5 | TAAGATATGGTCGTCCATGCAC | -0.532

target: UXS1; experiment: as above; conditions: shRNA

Row | Sequence | sensor-assay potency score (higher = more potent)
6 | TTCAACCATCTCTTCAATCTTG | -0.0638
7 | TAATTAACTGAGCAAATTCTAG | -1.25
8 | TTAGTGGTTCAACCATCTCTTC | -1.31
9 | TAACTGAGCAAATTCTAGGATT | -0.862
10 | TATCTGGTCAACCTCGATGTAG | -1.33
11 | TATACATGTAGTTTGGAGGGGA | 0.245
12 | TTGTCTGAGACCCGGATCCGTA | -1.19
13 | TTTTAGTTCACCATTTTCCTGG | 0.218
14 | TTAACTGAGCAAATTCTAGGAT | 0.0899
15 | TAGATCGCTGACGTACTGGAAC | -0.778
16 | TTTGTTTAAACCTTCCTCCAGC | -0.24
17 | TAGGATTGTGTGTTCTTCTGGG | 0.906

target: VAMP1; experiment: as above; conditions: shRNA

Row | Sequence | sensor-assay potency score (higher = more potent)
18 | TTGACTGCAAAGTCCCAGGGTT | 0.215
19 | TATGATGTCCACCACCTCCTCC | -0.679
20 | ATAACTACCACGATGATGGCAC | 0.289
21 | TTTAGCTTGGCAGCACTGCTCT | -0.465
22 | TTTGGTGGAAGTACAACTGTTG | 0.106
23 | TTTTGTTGCACATTTGCTCATG | -0.374
24 | AGCATGATCATCATCTTGCAGT | -1.92
25 | TTACTGGTCATGTTAGGAGGAG | -0.535
26 | ATGATCATCATCTTGCAGTTTT | -0.861
27 | TAGCTTGGCAGCACTGCTCTCA | -0.655
28 | TGCTGTAGTCGTCTGTTACTGG | -0.0703
29 | TAGTCGTCTGTTACTGGTCATG | -1.49

target: VAMP8; experiment: as above; conditions: shRNA

Row | Sequence | sensor-assay potency score (higher = more potent)
30 | ATCTTCACGTTCTTCCACCAGA | -1.17
31 | TCTTCCACCAGAATTTTCGAGC | -0.564
32 | ATGTCGTCTTGAAGTGCTCAGA | -1.56
33 | TTTCGAGCCACCTTCTGCGATG | -0.89
34 | TTTTCGAGCCACCTTCTGCGAT | -1.17
35 | TTCTGGGTCATAATATTCTTAA | -1.25
36 | ATCATCTTCACGTTCTTCCACC | -0.825
37 | TTTGCAGGTTCCGCACACGATC | -1.07
38 | AAGGACAATCATCTTCACGTTC | -0.269
39 | ATGATAAAAACAATCACGCAGA | -0.843
40 | AGATCCTCTGTCTTGTTGCGGA | -1.4
